In all, about 35,000 sequences were measured (“fluorescence intensity (a.u.)”: median about 10,000, highest 2% from about 52,000 on). For the sample, the highest values were picked, then their nearest neighbours and some sequences at random.
biological target: T1, OsWOX13 (Oryza sativa, UniProt Q5QMM3 1-267); assay: protein-binding microarray (RPBM); PBS, 2% BSA, 51.3 ng/ul salmon testes DNA, 50 uM zinc acetate, 200 nM TF, 25 C, 1 h; high values mean tight binding; settings: protein: recombinant; tags: N-terminal polyhistidine and DsRed monomer fusion (pET32a); label: CyDye5-dUTP incorporated in the synthesized complementary strand; 3' TTTTT single-stranded linker to array surface; dsDNA, one strand shown
T1 sequence: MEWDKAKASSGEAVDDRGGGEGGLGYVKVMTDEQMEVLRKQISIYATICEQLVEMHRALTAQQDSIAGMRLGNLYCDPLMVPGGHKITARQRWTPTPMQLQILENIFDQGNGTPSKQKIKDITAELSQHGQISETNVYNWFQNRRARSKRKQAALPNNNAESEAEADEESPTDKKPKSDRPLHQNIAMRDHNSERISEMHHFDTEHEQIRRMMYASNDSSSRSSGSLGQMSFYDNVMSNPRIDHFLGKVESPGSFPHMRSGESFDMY
In short: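 Polyhistidine-tagged DsRed fusions of transcription factors, joined at the N-terminus, were expressed in E. coli BL21-CodonPlus and isolated on Ni–NTA. They were incubated at 200 nM for 1 h at 25 °C on a custom Agilent array, double-stranded and BSA-blocked, in PBS with 2% BSA, salmon testes DNA and 50 µM zinc acetate. The binding signal is per-feature fluorescence intensity (arbitrary units) read on an Axon 4000B scanner after washing.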

Row | Sequence | binding signal
1 | TTTTAGGATGATTTAATTGTAAATTTAAAATTAAAATGGTCGGAGTCACCTAGTGCAG | 35400 fluorescence intensity (a.u.)
2 | CCGACGGCTCAGATTGACTGCAGTAGTGGGTATCTCTTCTCGGAGTCACCTAGTGCAG | 13700 fluorescence intensity (a.u.)
3 | TCCAGTGATTAATCTCTTCTCCATCTCTGCCCTGCACCCTCGGAGTCACCTAGTGCAG | 21400 fluorescence intensity (a.u.)
4 | CCAAATTCATTAAAATTAACAATAACAATTATATTTGTTTCGGAGTCACCTAGTGCAG | 10900 fluorescence intensity (a.u.)
5 | ATTTAACTGTATAAACAATTAATAACAAGAATTGTGTATACGGAGTCACCTAGTGCAG | 16100 fluorescence intensity (a.u.)
6 | CCCTTGTTTCTGTTTTGATTGCAACCTAAGAGACTCTTGACGGAGTCACCTAGTGCAG | 6270 fluorescence intensity (a.u.)
7 | TCCAAATCCTACAATAATTGATTGAATCAAACACAGAAAGCGGAGTCACCTAGTGCAG | 41200 fluorescence intensity (a.u.)
8 | CAAGAACCAATAATTTGCAAACTGTAGGGCACAGTTCGATCGGAGTCACCTAGTGCAG | 6920 fluorescence intensity (a.u.)
9 | CTAGATTTATAATTAAATAAATTATTATAATATATAACTCCGGAGTCACCTAGTGCAG | 42700 fluorescence intensity (a.u.)
10 | TTTGATTTGGGAAAGATAATATATCTTGCTACTTTGTCTTCGGAGTCACCTAGTGCAG | 18200 fluorescence intensity (a.u.)
11 | CCTCGCGCGCAGATAATTATCACAACTTATGGGGAGCTTGCGGAGTCACCTAGTGCAG | 3290 fluorescence intensity (a.u.)
12 | TTAATTAACTCAGCTTCTAGTTCATATGACTCTTGCTAATCGGAGTCACCTAGTGCAG | 8400 fluorescence intensity (a.u.)
13 | TACGCATTGATTAGTTTTGTCAGGTTAGTATAGAATTTAACGGAGTCACCTAGTGCAG | 14000 fluorescence intensity (a.u.)
14 | TGTTTTCCTAAGTGATTGGTGGGAAACCTCGTAGGATAAGCGGAGTCACCTAGTGCAG | 9180 fluorescence intensity (a.u.)
15 | TGCACCAATTTGATTGATACCAATTTGCTTTAATTTCGTCCGGAGTCACCTAGTGCAG | 57200 fluorescence intensity (a.u.)
16 | CATCCTCATTAACGGCAGATTAATACTATTTAGTCCATCTCGGAGTCACCTAGTGCAG | 3220 fluorescence intensity (a.u.)
17 | ATAATTATTCTGTTAATTAATCAATTATTATCTGGGAATCCGGAGTCACCTAGTGCAG | 63600 fluorescence intensity (a.u.)
18 | CATTGATAGATTGCAAAAGCTAGCTGTCTGGGAGATGGTGCGGAGTCACCTAGTGCAG | 49500 fluorescence intensity (a.u.)
19 | TATTGATTGGTTCAGATGGAGACATGTGCAACTTCGTGCTCGGAGTCACCTAGTGCAG | 61700 fluorescence intensity (a.u.)
20 | ATGATTTGTTGTTGAGTTCGGTTTGAAATCAATATAAGTACGGAGTCACCTAGTGCAG | 14700 fluorescence intensity (a.u.)
21 | AGTTAATTAATTAATTAGCTACGTACTCTTGTGCCTCTGTCGGAGTCACCTAGTGCAG | 54900 fluorescence intensity (a.u.)

Row | Sequence | binding signal
22 | TGTCTAATTGGTATCGTGAAGACTCTGAACCATTTCCATCCGGAGTCACCTAGTGCAG | 35200 fluorescence intensity (a.u.)
23 | AAATTAACTTAATTAATAAGTTGAGCAGCCTGTAGGCCTTCGGAGTCACCTAGTGCAG | 17500 fluorescence intensity (a.u.)
24 | GGGTGTGTAAGGGTAGGTGGAGGGGTGGGTGATGCGAGATCGGAGTCACCTAGTGCAG | 4470 fluorescence intensity (a.u.)
25 | TACAATCTGATTAATTAATTAGCACGGAAAATAATGTCAACGGAGTCACCTAGTGCAG | 59200 fluorescence intensity (a.u.)
26 | AATCCTCTTAATTATTATTAGCGGTTCGTCCTATGATCTTCGGAGTCACCTAGTGCAG | 7080 fluorescence intensity (a.u.)
27 | ACTTAATTAATTACGTGTTAATGGACTGCTCCGTTTTCCGCGGAGTCACCTAGTGCAG | 65500 fluorescence intensity (a.u.)
28 | GGGGATGGAAGGGTGATTGAGAGTAAGAATTGGAGGTGATCGGAGTCACCTAGTGCAG | 30000 fluorescence intensity (a.u.)
29 | CTGATTGGCCATGAGTCCAGAGATAGCATTGAACACAGGACGGAGTCACCTAGTGCAG | 32400 fluorescence intensity (a.u.)
30 | GGAGAGCAATCAAGCGAAATTGACACGTGTCACGGCAGTGCGGAGTCACCTAGTGCAG | 30300 fluorescence intensity (a.u.)
31 | CCAATAATAACACTGATCACTGATCAATCATGGCATCATGCGGAGTCACCTAGTGCAG | 16000 fluorescence intensity (a.u.)
32 | TCTAAATTAATCTTTAGTTCTTGACCGCAAAATATGAAGCCGGAGTCACCTAGTGCAG | 14800 fluorescence intensity (a.u.)
33 | ATCTAGAATTAGATGTGACATATCGTAGTACTATGAACCTCGGAGTCACCTAGTGCAG | 4830 fluorescence intensity (a.u.)
34 | TAAAAGATTTGTATCACAAATTAGTCGCAATTTGTATAATCGGAGTCACCTAGTGCAG | 9610 fluorescence intensity (a.u.)
35 | CCACTAACAGTCTAACAACATGATAAGGCCTCCGCAACCACGGAGTCACCTAGTGCAG | 3920 fluorescence intensity (a.u.)
36 | TGTGATTAAATGATTCCTCCAGTGCTATATGCCTATATAACGGAGTCACCTAGTGCAG | 17500 fluorescence intensity (a.u.)
37 | ATTAGCAATTAATTAATTATTAATTGGATAATTAATCACTCGGAGTCACCTAGTGCAG | 64800 fluorescence intensity (a.u.)
38 | TCTAGATTTGATCATTTTGACCTCTTGCTCCGTTAGATCTCGGAGTCACCTAGTGCAG | 9940 fluorescence intensity (a.u.)
39 | GCCATATGATTATTTAATCTGATCCGGAGGATTAAACAAGCGGAGTCACCTAGTGCAG | 14100 fluorescence intensity (a.u.)
40 | GCTAAATTCCTATCAAATTCAAGTTTAACACATTACTGCGCGGAGTCACCTAGTGCAG | 13100 fluorescence intensity (a.u.)
41 | ACCTTAAATTTGTAGTTGATTTTAGGGTTTTCTCATTGAACGGAGTCACCTAGTGCAG | 27700 fluorescence intensity (a.u.)
42 | AAAATTTAAATTTTCAGGCTTAAATTTGAAATTGATTTTACGGAGTCACCTAGTGCAG | 7780 fluorescence intensity (a.u.)

From paper PMC7819943, “Rice protein-binding microarrays: a tool to detect cis-acting elements near promoter regions in rice”
